The results in this text go back to PubChem BioAssay (NCATS).

The structures appear in SMILES notation. Results filed as inconclusive are left out. A structure can be active in one record and inactive in another. Calls of active or inactive are those of the source. Unless noted, the call rests on the fitted dose curve; in most records, active means well fitted curve in the direction sought with a large enough effect; inconclusive means small, poorly fitted or top-dose-only effect, or another doubt; inactive means no such curve, though single readings can be large; an effect the other way counts as inactive or inconclusive.

Experiment [1] is described as follows: P-glycoprotein substrates identified in KB-3-1 adenocarcinoma cell line, qHTS therapeutic library screen (AID 1346986). Further: nearly all actives have a fitted effect of over 60% in size.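 Further: potency means the concentration at half of the fitted maximal effect; potency is for cytotoxicity meaning loss of cell viability.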 The method, boiled down:
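Viability by CellTiter-Glo after 72 h compound exposure at 37 degree C, 5% CO2. Cytotoxic call: curve class -1.1 to -2.4, maximum response >50%, AC50 < 10 uM, compared across KB-3-1 and P-gp-overexpressing KB-8-5-11.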
On the technique in general: qHTS replaces the single test concentration by a dilution series.

A short description of experiment [2]: P-glycoprotein substrates identified in KB-8-5-11 adenocarcinoma cell line, qHTS therapeutic library screen (AID 1346987). Further: nearly all actives have a fitted effect of over 65% in size. Further: potency means the concentration at half of the fitted maximal effect. The gist of the method: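 In this qHTS, P-gp-rich KB-8-5-11 cells received library compounds across a concentration range. Viability was quantified by luminescence after 72 h at 37 degree C.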
Experiment [3] in a line: qHTS to identify inhibitors of the type 1 interferon - major histocompatibility complex class I in skeletal muscle: primary screen against the NCATS Mechanism Interrogation Plate v5.0 (MIPE) Libary (AID 1347411). Further: nearly all actives have a fitted effect of over 65% in size. Further: potency means the concentration at half of the fitted maximal effect.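 On activity change, negative = inhibition: plate controls were vehicle for no effect and reference inhibitor for full effect.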 The gist of the method: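 HLA-B HiBit myoblasts, dexamethasone-free medium + 4 ng/ml IFN-b, 24 h compound, 11-pt 1:3 from 46 uM final. Readout: Nano-Glo HiBiT lytic luminescence after 10 min lysis, RT.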

Experiment [4] is described as follows: Primary qHTS for inhibitors of nuclear receptor binding SET domain protein 2 (NSD2) in an isogenic RCH-ACV NSD2 p.E1099K mutant (9B) (AID 1645876). Further: nearly all actives have a fitted effect of over 70% in size. Further: potency means the concentration at half of the fitted maximal effect.
Experiment [5] is described as follows: Primary qHTS for inhibitors of nuclear receptor binding SET domain protein 2 (NSD2) in an RCH-ACV wild type WT cells (2C) (AID 1645877). Further: nearly all actives have a fitted effect of over 70% in size. Further: potency means the concentration at half of the fitted maximal effect.
The target in experiment [6] is Glutathione peroxidase 1 (Homo sapiens) (UniProt P07203). The experiment can be described thus: Primary qHTS Assay for Inhibitors of Recombinant Selenoprotein Glutathione Peroxidase 1 (GPX1) (AID 1845191). Further: nearly all actives have a fitted effect of over 65% in size. The method, boiled down: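 GR-coupled readout: NADPH consumption tracked by fluorescence, ex 340/em 450 nm, at t=0 and after 15 min at RT. Final mix 10 nM GPX1, 1 mM GSH, 0.5 mM CHP, 0.5 mM NADPH, 100 nM GR, 0.01% BSA, following 30 min enzyme–compound preincubation.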
Glutathione peroxidase 1 (Homo sapiens), sequence (P07203 whole entry, looked up): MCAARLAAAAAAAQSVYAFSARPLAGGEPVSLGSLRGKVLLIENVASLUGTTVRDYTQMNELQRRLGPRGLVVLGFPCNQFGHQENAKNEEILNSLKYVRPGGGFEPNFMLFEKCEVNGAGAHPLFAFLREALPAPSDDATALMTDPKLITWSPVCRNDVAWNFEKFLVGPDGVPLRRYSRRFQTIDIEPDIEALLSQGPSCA

Experiment [7] addresses Phospholipid hydroperoxide glutathione peroxidase GPX4 (Homo sapiens) (UniProt P36969). The experiment can be described thus: Primary qHTS Assay for Inhibitors of Recombinant Selenoprotein Glutathione Peroxidase 4 (GPX4) (AID 1845192). Further: nearly all actives have a fitted effect of over 65% in size. On activity change, negative = inhibition: on the % scale 0 is the no-effect control and ±100 the full control effect. To be noted: outcome: dose series up to 50 µM unless noted. The gist of the method: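 Steps: GPX4 plus compound, 30 min RT; add GR/GSH/NADPH master mix; start with cumene hydroperoxide; read 340/450 nm fluorescence at 0 and 15 min. Finals were 200 nM GPX4, 1 mM GSH, 0.5 mM CHP, 0.5 mM NADPH, 100 nM GR.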

Experiment [8] can be described thus: qHTS drug screen for cell cycle checkpoint inhibitors in PARPi-resistant BRCA-mutant ovarian cancer cell lines. (AID 1963452; calls by dose curve; further: potency means the concentration at half of the fitted maximal effect). The settings on record: PEO1/OlaR viability, CellTiter-Glo luminescence, 96 h; for Z-AUC: stronger effect = lower value. The method, boiled down:
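PEO1, PEO4 and PEO1/OlaR ovarian cancer cells, 600 per well, exposed 96 h at 37C to a dilution series. Viability read by CellTiter-Glo luminescence, normalized to DMSO and empty wells; activity summarized as Z-AUC.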

The target in experiment [9] is Calcium and integrin-binding protein 1 (Homo sapiens) (UniProt Q99828). The experiment can be described thus: Primary qHTS for Identification of Calcium Integrin Binding Protein 1 (CIB1) Competitor (AID 1508620). Further: top concentration of the series differs between compounds; on the % scale 0 is the no-effect control and ±100 the full control effect. The gist of the method: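 Fluorescence polarization competition: GST-tagged CIB1 (1 uM final) preincubated with compound 15 min at room temperature, then FITC-labelled alphaIIb peptide (100 nM final) added. After 15 min at room temperature, polarization read at Ex 480/Em 540.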
Calcium and integrin-binding protein 1 (Homo sapiens), sequence (Q99828 whole entry, looked up): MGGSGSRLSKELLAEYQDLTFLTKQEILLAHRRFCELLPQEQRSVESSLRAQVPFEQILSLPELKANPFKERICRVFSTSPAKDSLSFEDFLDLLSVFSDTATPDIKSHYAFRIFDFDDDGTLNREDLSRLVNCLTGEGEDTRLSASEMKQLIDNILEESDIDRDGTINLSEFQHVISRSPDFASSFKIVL

For experiment [10], the target named is Catechol O-methyltransferase (Homo sapiens) (UniProt P21964). As to the kind of experiment: Confirmatory Screen for Target Class Profiling of Small Molecule Inhibitors of Methyltransferases (AID 1745852). On activity change, negative = inhibition: on the % scale 0 is the no-effect control and ±100 the full control effect. To be noted: MTase-Glo luminescence, SAH detection, recombinant enzyme; measured here: COMT max response; stronger effect = lower value.
Catechol O-methyltransferase (Homo sapiens), sequence (P21964 whole entry, looked up): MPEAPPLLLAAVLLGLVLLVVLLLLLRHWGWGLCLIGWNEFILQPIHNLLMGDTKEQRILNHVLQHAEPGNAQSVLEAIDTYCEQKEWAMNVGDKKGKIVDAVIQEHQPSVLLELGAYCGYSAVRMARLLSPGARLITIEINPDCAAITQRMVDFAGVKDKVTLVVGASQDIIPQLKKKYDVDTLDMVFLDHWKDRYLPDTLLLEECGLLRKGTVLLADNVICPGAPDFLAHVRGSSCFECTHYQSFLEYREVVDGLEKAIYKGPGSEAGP
Experiment [11] concerns the target Guanidinoacetate N-methyltransferase (Homo sapiens) (UniProt Q14353). The description is as above. The settings on record: activity change, negative = inhibition: at 57.3 µM (top of the series) unless noted.
Experiment [12] deals with Nicotinamide N-methyltransferase (Homo sapiens) (UniProt P40261). The description is as above. To be noted: MTase-Glo luminescence, SAH detection, recombinant enzyme; measured here: NNMT max response; stronger effect = lower value.
Nicotinamide N-methyltransferase (Homo sapiens), sequence (P40261 whole entry, looked up): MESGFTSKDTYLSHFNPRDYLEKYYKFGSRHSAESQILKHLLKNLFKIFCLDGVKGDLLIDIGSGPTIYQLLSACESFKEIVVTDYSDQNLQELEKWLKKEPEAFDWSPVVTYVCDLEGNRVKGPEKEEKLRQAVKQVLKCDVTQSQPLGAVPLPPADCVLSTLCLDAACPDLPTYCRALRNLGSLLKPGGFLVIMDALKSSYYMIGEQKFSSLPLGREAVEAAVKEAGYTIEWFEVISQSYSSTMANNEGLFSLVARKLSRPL
Experiment [13] has as its target Phenylethanolamine N-methyltransferase (Homo sapiens) (UniProt P11086). The experiment is described as above. To be noted: MTase-Glo luminescence, SAH detection, recombinant enzyme; measured here: PNMT max response; stronger effect = lower value.
For experiment [14], the target named is Cytochrome P450 2D6 (Homo sapiens) (UniProt P10635). As to the kind of experiment: Cytochrome P450 family 2 subfamily D member 6 (CYP2D6) small molecule antagonists: luciferase biochemical (cell-free) qHTS assay (AID 1645840; active means well fitted curve in the direction sought with a large enough effect in the repeat runs; an effect the other way counts as inactive or inconclusive; further: on the % scale 0 is the no-effect control and ±100 the full control effect; nearly all actives have a fitted effect of over 55% in size). The gist of the method: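 P450-Glo CYP2D6 system: proluciferin substrate converted by enzyme to luciferin, read by luminescence proportional to activity. Enzyme-substrate mix with compound 10 min at room temperature, then NADPH regeneration 1 h before detection reagent.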
Cytochrome P450 2D6 (Homo sapiens), sequence (P10635 whole entry, looked up): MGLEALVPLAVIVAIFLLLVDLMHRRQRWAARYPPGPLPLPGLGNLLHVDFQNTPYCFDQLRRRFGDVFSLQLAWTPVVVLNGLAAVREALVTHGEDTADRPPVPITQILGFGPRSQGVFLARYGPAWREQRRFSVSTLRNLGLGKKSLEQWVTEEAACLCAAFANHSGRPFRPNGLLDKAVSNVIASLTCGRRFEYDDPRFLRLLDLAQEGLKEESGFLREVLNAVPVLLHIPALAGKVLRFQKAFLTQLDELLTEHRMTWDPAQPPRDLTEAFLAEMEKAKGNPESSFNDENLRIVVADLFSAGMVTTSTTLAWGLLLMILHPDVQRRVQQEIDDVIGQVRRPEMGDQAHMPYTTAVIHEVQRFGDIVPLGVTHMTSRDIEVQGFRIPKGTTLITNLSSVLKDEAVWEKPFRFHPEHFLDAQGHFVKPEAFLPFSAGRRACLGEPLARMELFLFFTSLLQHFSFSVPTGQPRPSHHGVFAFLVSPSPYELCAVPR

The target in experiment [15] is Cytochrome P450 2C9 (Homo sapiens) (UniProt P11712). The experiment can be described thus: Cytochrome P450 family 2 subfamily C member 9 (CYP2C9) small molecule antagonists: luciferase biochemical (cell-free) qHTS assay (AID 1645842; active means well fitted curve in the direction sought with a large enough effect in the repeat runs; an effect the other way counts as inactive or inconclusive; further: potency means the concentration at half of the fitted maximal effect; nearly all actives have a fitted effect of over 55% in size). The gist of the method: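 P450-Glo CYP2C9 system: proluciferin substrate with enzyme in mix containing 0.4% BSA, 10 min at room temperature, then NADPH regeneration solution added and incubated 1 h at 37C. Detection reagent stopped reaction; luminescence read after 20 min as RLU.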
Cytochrome P450 2C9 (Homo sapiens), sequence (P11712 whole entry, looked up): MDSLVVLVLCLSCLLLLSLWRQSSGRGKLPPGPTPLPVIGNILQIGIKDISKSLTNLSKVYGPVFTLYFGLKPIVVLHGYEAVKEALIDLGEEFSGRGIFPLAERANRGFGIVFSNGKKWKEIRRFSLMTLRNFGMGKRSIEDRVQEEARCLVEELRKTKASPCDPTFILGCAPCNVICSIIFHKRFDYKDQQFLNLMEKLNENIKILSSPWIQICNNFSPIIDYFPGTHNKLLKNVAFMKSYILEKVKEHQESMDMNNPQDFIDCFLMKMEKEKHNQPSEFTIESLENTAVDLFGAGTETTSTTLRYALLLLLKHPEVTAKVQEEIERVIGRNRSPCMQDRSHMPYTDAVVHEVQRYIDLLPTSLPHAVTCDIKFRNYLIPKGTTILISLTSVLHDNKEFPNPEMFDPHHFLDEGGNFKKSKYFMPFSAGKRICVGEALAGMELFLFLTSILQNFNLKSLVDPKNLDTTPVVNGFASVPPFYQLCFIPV

A short description of experiment [16]: Primary qHTS for small molecule stabilizers of the endoplasmic reticulum resident proteome: Secreted ER Calcium Modulated Protein (SERCaMP) assay (AID 1508630). Further: on the % scale 0 is the no-effect control and ±100 the full control effect. The method, boiled down:
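The SH-SY5Y reporter protocol was run at 3 concentrations up to 38.3 uM (primary) or 11 concentrations (follow-up): 16 h compound, 100 nM thapsigargin for 4 h, then extracellular luciferase luminescence.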

The mark [17] stands for this setting: measured here: PEO1 parental Z-AUC.

Phospholipid hydroperoxide glutathione peroxidase GPX4 (Homo sapiens), sequence (P36969 whole entry, looked up): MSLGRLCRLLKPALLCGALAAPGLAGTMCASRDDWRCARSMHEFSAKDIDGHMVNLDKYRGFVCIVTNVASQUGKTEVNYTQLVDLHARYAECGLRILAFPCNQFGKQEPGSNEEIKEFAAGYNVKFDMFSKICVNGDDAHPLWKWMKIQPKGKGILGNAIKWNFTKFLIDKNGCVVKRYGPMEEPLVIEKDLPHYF
Phenylethanolamine N-methyltransferase (Homo sapiens), sequence (P11086 whole entry, looked up): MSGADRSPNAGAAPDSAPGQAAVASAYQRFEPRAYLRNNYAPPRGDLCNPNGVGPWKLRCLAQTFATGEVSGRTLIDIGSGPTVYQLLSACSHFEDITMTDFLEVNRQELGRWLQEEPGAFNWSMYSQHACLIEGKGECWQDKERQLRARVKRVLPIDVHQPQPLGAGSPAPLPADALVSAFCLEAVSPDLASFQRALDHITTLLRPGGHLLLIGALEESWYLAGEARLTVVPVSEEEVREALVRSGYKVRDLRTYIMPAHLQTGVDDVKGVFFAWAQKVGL

For `CN1CCN(Cc2ccc(Nc3ncc(Cl)c(Nc4ccccc4S(=O)(=O)N(C)C)n3)cc2)CC1`, the Potency is 59.6 nM (active) in [1]; 66.8 nM (active) in experiment [2]; 151 nM (active) in [3]; 0.0241 µM (active) in [4]; 0.0152 µM (active) in experiment [5]; 79.6 nM (active) in experiment [8]. The outcome in experiment [6] is “inactive [at 9.52 µM]”. Also, the activity change, negative = inhibition in [7] is -3.36% [at 9.73 µM] (inactive). Moreover, the Z-AUC in experiment [8] (setting [17]) was -1.68; in experiment [8] (measured here: PEO4 Z-AUC) it was -1.52.

Regarding `CC(C)n1cc(-c2ccc(Oc3ccccc3)cc2)c2c(N)ncnc21`, the Potency is 14600 nM (active) in [1], 9200 nM (active) in [2], 1.64 µM (active) in [4] and 2.06 µM (active) in experiment [5]. For the same compound, the outcome in experiment [9] was “inactive”. Moreover, the activity in experiment [10] was -15%; in experiment [12], -34.7%; in [13], -60.7%. For the same compound, the activity change, negative = inhibition in experiment [11] was -8.59%. In experiment [6], the Potency result is “inactive”.

Take `CN(C)Cc1cccc(N=C(c2ccccc2)c2c(O)[nH]c3cc(C(N)=O)ccc23)c1`: the Potency result in experiment [1], in experiment [2], in experiment [3], in [5] and in [7] was “inactive” in each case. Besides, the Potency in experiment [4] is 16.4 µM (active). Moreover, the Z-AUC in experiment [8] was 0.325 (inactive); in experiment [8] (setting [17]), 0.627; in experiment [8] (measured here: PEO4 Z-AUC), -0.143.

As for `C[C@]1(C(=O)Nc2ccc(F)nc2)CCCN1c1nc(Nc2cc(C3CC3)[nH]n2)c2cccn2n1`, the Potency was 2060 nM (active) in [1], 2910 nM (active) in experiment [2] and 1.84 µM (active) in experiment [4].

Regarding `CC1CN(CC(=O)Nc2ccc3c(c2)Cc2cccc(-c4cc(=O)cc(N5CCOCC5)o4)c2S3)CC(C)O1` (stereo unspecified), the Potency result in [1], in experiment [2] and in experiment [14] was “inactive” in each case. Further, in experiment [15], the Potency is 2680 nM (active).

On to `Cc1cc(I)ccc1Nc1c(C(=O)NOCC2CC2)cc(F)c(F)c1F`, for which the Potency was 23100 nM (active) in experiment [1], 18400 nM (active) in [2], 8.33 µM (active) in experiment [4] and 7.42 µM (active) in [5]. In addition, the Potency result in experiment [16] and in [6] was “inactive” in each case. Besides, the Z-AUC in experiment [8] is 0.467 (inactive); in experiment [8] (setting [17]) it was 0.0632; in experiment [8] (measured here: PEO4 Z-AUC) it was 0.231.

`OCCn1cc(-c2ccc3c(c2)CC/C3=N\O)c(-c2ccncc2)n1`: the Potency entry in experiment [1], in [2], in experiment [3], in [6] and in experiment [7] was “inactive” each time. The Z-AUC was 2.52 (inactive) in experiment [8], 1.44 in [8] (setting [17]) and 1.33 in experiment [8] (measured here: PEO4 Z-AUC).

For the compound `Clc1ccc2ncc(-c3cccc(NC4CCNC4)n3)n2c1` (stereo unspecified), the Potency in experiment [1] is 820 nM (active); in experiment [2] it was 10300 nM (active); in [4], 1.3 µM (active); in experiment [5] it was 1.16 µM (active). Also, the outcome in experiment [9] is “inactive”. Moreover, the Potency result in experiment [6] is “inactive”.

Consider `CN(C)CC1CCn2cc(c3ccccc32)C2=C(C(=O)NC2=O)c2cn(c3ccccc23)CCO1` (stereo unspecified), for which the Potency entry in [1] and in [2] was “inactive” each time. Further, the Potency in experiment [4] is 13 µM (active); in experiment [5] it was 16.4 µM (active).

With `O=C(Nc1cc(Oc2cc(F)c(NC(=O)C3(C(=O)Nc4ccc(F)cc4)CC3)cc2F)ccn1)C1CC1`, the Potency is 5170 nM (active) in experiment [1]; 4610 nM (active) in experiment [2]; 18600 nM (active) in [3]; 2.59 µM (active) and inactive in [4]; 2.59 µM (active) and inactive in [5]. Besides, the Potency result in [6] and in experiment [7] was “inactive” throughout. In addition, the figures for the Z-AUC in experiment [8], in experiment [8] (setting [17]) and in [8] (measured here: PEO4 Z-AUC) were -0.419 (inactive), 0.97 and -0.43, respectively.

For `CNS(=O)(=O)c1ccc2c(c1)/C(=C/c1[nH]c3c(c1CCCN1CCN(C)CC1)CCCC3)C(=O)N2`, the Potency result in [1], in experiment [2], in [4], in experiment [6] and in experiment [7] was “inactive” in each case. Further, the Potency in experiment [3] is 20800 nM (active); in experiment [5] it was 16.6 µM (active). Besides, the Z-AUC in experiment [8] is 0.43 (inactive); in experiment [8] (setting [17]), 0.259; in experiment [8] (measured here: PEO4 Z-AUC), -0.147.

As to `O=C(NOCCO)c1cc(CN2OCCCC2=O)c(F)c(F)c1Nc1ccc(I)cc1F`, the Potency result in experiment [1], in experiment [2], in [3], in [4] and in experiment [6] was “inactive” throughout. The Z-AUC is -1.18 (inactive) in experiment [8], -0.961 in experiment [8] (setting [17]) and -1.01 in [8] (measured here: PEO4 Z-AUC).

Turning to `C[C@H]1COCCN1c1cc(C2(S(=O)(=O)C3CC3)CC2)nc(-c2ccc(NC(=S)NCCO)cc2)n1`, the Potency is 103 nM (active) in [1]; 731 nM (active) in experiment [2]; 208 nM (active) in experiment [3]; 0.059 µM (active) in [4]; 0.0934 µM (active) in experiment [5]. Further, the Potency result in [6] and in [7] was “inactive” in each case. The Z-AUC in [8] is -1.32 (inactive); in experiment [8] (setting [17]), -1.07; in experiment [8] (measured here: PEO4 Z-AUC) it was -1.96.
